Screens deposited in PubChem BioAssay by National Center for Advancing Translational Sciences (NCATS).
SW480 rerep = A quantitative high throughput screen for small molecules that induce DNA re-replication in SW480 colon adenocarcinoma cells. SW480 DNA re-replication, Hoechst DNA content imaging, 48 h. Potency, µM (highest dose often 46.1 µM), actives largely listed as activators. actives 1.8% (n = 340,000); also: nearly all actives have a fitted effect of over 55% in size
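SW480 cells exposed to compounds for 48 hr at 37 C, 5% CO2, then Hoechst-stained 40 min. Nuclear DNA content imaged by fluorescence scanning (405 nm excitation, 500-530 nm emission); re-replication scored as increased high-intensity nuclei.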
HT1080 IDH1KD tx = qHTS for induction of synthetic lethality in tumor cells producing 2HG: qHTS for the HT-1080-IDH1KD cell line; HT-1080 IDH1 knockdown viability, ATP luminescence, 48 h; Potency, µM (titrated, usually from 46.1 µM), most hits filed as cytotoxic; actives 2% (n = 360,000)
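CellTiter-Glo luminescence after 48 h compound exposure at 37 degrees C of IDH1-knockdown HT-1080 cells in 5% FBS RPMI. %Activity scaled between DMSO wells and cell-free media wells, with curves fitted and assigned curve classes.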
HT1080NT lethal = qHTS for induction of synthetic lethality in tumor cells producing 2HG: qHTS for the HT-1080-NT fibrosarcoma cell line; Potency, µM (titrated, usually from 46.1 µM), actives largely listed as cytotoxic; HT-1080-NT fibrosarcoma viability, CellTiter-Glo ATP luminescence, 48 h; actives 1.6% (n = 360,000);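 also: NT is the 2HG producing partner of a matched IDH1 knockdown line; nearly all actives have a fitted effect of over 55% in size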
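Compounds were tested in concentration-response format on HT-1080-NT cells for 48 hours at 37 degrees C. Cell viability came from CellTiter-Glo luminescence; curves were classified by r2, response magnitude and activity.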
KB-V1 cytotox = qHTS assay for MDR1-selective chemotherapeutics: Primary screen using the drug-selected MDR subline cells KB-V1; KB-V1 MDR cells viability, CellTiter-Glo, 72 h; Potency, µM (highest dose often 46.1 µM), most hits filed as cytotoxic; actives 3.4% (n = 400,000); also: nearly all actives have a fitted effect of over 60% in size
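Luminescent ATP read-out (CellTiter-Glo, 10 min) measures survival of drug-selected KB-V1 MDR cells after 72 h, 37 degrees C compound exposure. Medium: phenol-red-free DMEM, 10% FBS. Values from fitted concentration-response curves.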
KB-3-1 tox = qHTS assay for MDR1-selective chemotherapeutics: Primary screen using the parental adenocarcinoma cell KB-3-1; KB-3-1 viability, CellTiter-Glo ATP luminescence, 72 h; Potency, µM (top dose mostly 46.1 µM), actives largely listed as cytotoxic; actives 1.4% (n = 400,000); AID 1347075, 2019; also: nearly all actives have a fitted effect of over 60% in size
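72 h, 37 °C compound treatment of KB-3-1 parental cells; CellTiter-Glo added, 10 min, luminescence read. Data corrected against DMSO-only plates and normalized before curve fitting.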
MCF10A rereplic = A quantitative high throughput screen for small molecules that induce DNA re-replication in MCF 10a normal breast cells | MCF 10A DNA re-replication, Hoechst nuclear intensity, 48 h | Potency, µM (highest dose often 46.1 µM), actives largely listed as activators | actives 2.9% (n = 350,000) | AID 624296, 2012; also: nearly all actives have a fitted effect of over 50% in size
Each line names hits and unclear results; the compound was inactive in the other large screens; ! = not confirmed by another sample. A selection: hits, their analogues and other compounds. The true share with any hit is near 8%. Calls follow the shape of the dose curve; as a rule, active = well fitted curve in the direction sought with a large enough effect; inconclusive = small, poorly fitted or top-dose-only effect, or another doubt; inactive = no such curve, though single readings can be large; an effect the other way counts as inactive or inconclusive.

OCC1CCCCN1C(=S)Nc1ccc(Cl)cc1Cl (stereo not given)	SW480 rerep inconclusive, MCF10A rereplic 0.82µM
c1ccc2c(C3=NNC(=NC4CC4)SC3)c[nH]c2c1	none
Cc1ccc(Cl)cc1NC1=C/C(=N\S(=O)(=O)c2cccs2)c2ccccc2C1=O	SW480 rerep 2.9µM, HT1080 IDH1KD tx 4.6µM, HT1080NT lethal 3.7µM, KB-V1 cytotox 9.2µM!, KB-3-1 tox 3.3µM!, MCF10A rereplic 0.65µM
Cc1nc2c(C)cccc2cc1C(=O)N/N=C/c1cccnc1	HT1080 IDH1KD tx inconclusive
Cc1ccc2nc(-c3ccccc3)c(Cc3cccc(Cl)c3)n2c1	HT1080 IDH1KD tx inconclusive, HT1080NT lethal inconclusive (no result: SW480 rerep, MCF10A rereplic)
COc1ccc2c(C#N)c3ccccn3c2c1	SW480 rerep inconclusive, MCF10A rereplic 23.1µM
CN1CCN(CCCC(=O)c2ccc(C3CCCC3)cc2)CC1	SW480 rerep inconclusive, HT1080 IDH1KD tx 32.6µM, HT1080NT lethal inconclusive, KB-3-1 tox inconclusive, MCF10A rereplic inconclusive
CC(C)CCNC(=O)C(c1ccco1)N(Cc1cccs1)C(=O)Cn1nnc2ccccc21 (stereo not given)	KB-V1 cytotox 5.2µM
CC(C)n1nc(C(=O)OCC(=O)N2CC(=O)Nc3ccccc32)c2ccccc2c1=O	none
CCCCn1cnc2c(SCc3ccccc3)nc(N)nc21	none
FCCCOc1ccc(-c2nccc(-c3ccc(Cl)cc3)n2)cc1	none
C=CCCC(=O)Nc1nc(C)c(-c2csc(Nc3ccc(Cl)cc3Cl)n2)s1	HT1080 IDH1KD tx inconclusive, HT1080NT lethal 16µM, KB-V1 cytotox inconclusive, KB-3-1 tox inconclusive
COC(=O)c1ccccc1NC(=O)N1CCN(c2ccc(F)cc2)CC1	none
Cc1c(NC(=O)CSc2nnc3c4ccccc4n(CCc4ccccc4)c3n2)c(=O)n(-c2ccccc2)n1C	SW480 rerep inconclusive, HT1080 IDH1KD tx inconclusive, HT1080NT lethal inconclusive, KB-V1 cytotox inconclusive, KB-3-1 tox inconclusive, MCF10A rereplic 8.2µM
CCOC(=O)C1=C(C)C/C(=N\NC(=O)c2ccccc2O)CC1	SW480 rerep 18.4µM, HT1080 IDH1KD tx inconclusive, HT1080NT lethal inconclusive, KB-V1 cytotox inconclusive
CCS(=O)(=O)c1ncc(Cl)c(C(=O)Nc2ccccc2OC)n1	SW480 rerep 2.91µM, HT1080 IDH1KD tx inconclusive, KB-V1 cytotox inconclusive, KB-3-1 tox 2.59µM, MCF10A rereplic 2.31µM
Cc1ccc(S(=O)(=O)Oc2ccc(/C=C(/NC(=O)c3ccccc3)C(=O)O)cc2)cc1	none
O=C(Nc1ccc(Cl)cn1)C1CCN(c2ncnc3c2nc2n3CCCCC2)CC1	SW480 rerep inconclusive, HT1080 IDH1KD tx inconclusive, HT1080NT lethal inconclusive, KB-V1 cytotox 21µM, KB-3-1 tox inconclusive, MCF10A rereplic inconclusive
Cc1sc2ncnc(SCC(=O)NC3CC3)c2c1C	KB-V1 cytotox 20.6µM
O=C1N(c2ccccc2C(F)(F)F)O[C@]1(c1ccccc1)C1CCCC1	SW480 rerep inconclusive, MCF10A rereplic 18.4µM
COCc1nn2cc(-c3ccc(C)cc3)nc2s1	none (no result: SW480 rerep, HT1080 IDH1KD tx, HT1080NT lethal, MCF10A rereplic)
CCCCCCOc1ccc(C(=O)O)cc1C#N	MCF10A rereplic 18.4µM
